Measured values reported in PubChem BioAssay AID743100 (Vanderbilt Specialized Chemistry Center, 2013).
Unmarked numbers belong to inactive results. Calls of active or inactive are those of the source.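 The calls were made as follows: active = calcium response above 60% of the acetylcholine maximum at human M5, as a positive modulator; inactive = the rest.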

Each molecule was assayed against Muscarinic acetylcholine receptor M5 (Homo sapiens) (UniProt P08912) (assay: potentiators of ACh response at human M5 – cell-based, single concentration, CHO-K1 hM5, calcium flux (AID 743100)). Conditions: CHO-K1 hM5, Fluo-4 calcium flux, ACh EC20, hits give high values; at 10 µM unless noted.
Sequence of Muscarinic acetylcholine receptor M5 (Homo sapiens) (P08912 whole entry, looked up): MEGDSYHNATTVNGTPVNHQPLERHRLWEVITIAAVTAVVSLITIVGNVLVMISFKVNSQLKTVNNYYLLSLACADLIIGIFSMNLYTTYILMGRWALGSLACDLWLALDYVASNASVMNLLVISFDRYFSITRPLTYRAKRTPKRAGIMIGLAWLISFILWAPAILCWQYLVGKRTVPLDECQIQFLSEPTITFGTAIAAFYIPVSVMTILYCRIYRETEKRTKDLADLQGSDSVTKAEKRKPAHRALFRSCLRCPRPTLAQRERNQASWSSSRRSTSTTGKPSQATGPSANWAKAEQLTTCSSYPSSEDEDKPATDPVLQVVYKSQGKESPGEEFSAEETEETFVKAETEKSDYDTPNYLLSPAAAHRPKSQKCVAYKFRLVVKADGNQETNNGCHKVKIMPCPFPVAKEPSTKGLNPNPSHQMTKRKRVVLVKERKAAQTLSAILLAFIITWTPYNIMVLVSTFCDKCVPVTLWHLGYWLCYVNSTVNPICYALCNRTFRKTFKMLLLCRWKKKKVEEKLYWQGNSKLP

Row | SMILES | % ACh max response
1 | CCN(Cc1ccccc1)C(=O)C1CCN(S(=O)(=O)c2ccc3cnn(C)c3c2)CC1 | 62.3% (active)
2 | CCN(CC1CCN(S(=O)(=O)c2ccc3cn[nH]c3c2)CC1)C(=O)c1ccccc1 | 13.7%
3 | CCN(Cc1ccccc1)C(=O)C1CCN(S(=O)(=O)c2ccc(C(C)=O)cc2)CC1 | 58.4% [at 30 µM]
4 | COc1ccc(S(=O)(=O)N2CCC(CN(Cc3ccccc3)C(C)=O)CC2)cc1 | 11.8%
5 | CCN(Cc1ccccc1)C(=O)C1CCN(S(=O)(=O)c2ccc(OC(F)(F)F)cc2)CC1 | 71.7% [at 30 µM] (active)
6 | CCN(Cc1ccccc1)C(=O)C1CCN(S(=O)(=O)c2cccc3c2OCCO3)CC1 | 48% [at 30 µM]
7 | CC(=O)N(Cc1ccccc1)CC1CCN(S(=O)(=O)c2ccc3occc3c2)CC1 | 8.25%
8 | CCN(Cc1cccc(C(F)(F)F)c1)C(=O)C1CCN(S(=O)(=O)c2ccc3cn[nH]c3c2)CC1 | 35.4%
9 | CCN(Cc1ccccc1)C(=O)C1CCN(S(=O)(=O)c2ccc(C(C)C)cc2)CC1 | 66.7% [at 30 µM] (active)
10 | CCN(Cc1ccccc1C(F)(F)F)C(=O)C1(F)CCN(S(=O)(=O)c2ccc3occc3c2)CC1 | 54%
11 | CCN(Cc1ccccc1C(F)(F)F)C(=O)C1CCN(S(=O)(=O)c2ccc3cn[nH]c3c2)CC1 | 84.2% (active)
12 | CCN(Cc1cccc(F)c1F)C(=O)C1CCN(S(=O)(=O)c2ccc3cn[nH]c3c2)CC1 | 63.7% (active)
13 | CCN(Cc1cc(F)ccc1F)C(=O)C1CCN(S(=O)(=O)c2ccc3cn[nH]c3c2)CC1 | 57.2%
